Screening results deposited in PubChem BioAssay by National Center for Advancing Translational Sciences (NCATS).
KinaseGlo FLuc: Counterscreen for Luciferase (Kinase-Glo TM) Inhibition; Luciferin 4-monooxygenase (Photuris pensylvanica), Q27757; Kinase-Glo luciferase, ATP luminescence, 8 min; Potency, µM (titrated, usually from 38.3 µM), hits mostly inhibitors; 200,000 compounds, 0.28% hits; AID 1379, 2008; note: nearly all actives have a fitted effect of over 60% in size
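Inhibition of Kinase-Glo luciferase light generation was assessed at 10 uM ATP in pH 7.2 imidazole buffer, with luminescence measured after eight minutes at ambient temperature.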
RORg inh: qHTS for inhibitors of ROR gamma transcriptional activity; 310,000 compounds, 5.4% hits; Drosophila S2 Gal4-RORgamma UAS-luciferase reporter, 20 h; Potency, µM (doses to about 53.6 µM), hits mostly inhibitors; Nuclear receptor ROR-gamma (Mus musculus), P51450; AID 2551, 2010; note: nearly all actives have a fitted effect of over 60% in size
Target sequence (P51450 whole entry, looked up, the tested form may be a part): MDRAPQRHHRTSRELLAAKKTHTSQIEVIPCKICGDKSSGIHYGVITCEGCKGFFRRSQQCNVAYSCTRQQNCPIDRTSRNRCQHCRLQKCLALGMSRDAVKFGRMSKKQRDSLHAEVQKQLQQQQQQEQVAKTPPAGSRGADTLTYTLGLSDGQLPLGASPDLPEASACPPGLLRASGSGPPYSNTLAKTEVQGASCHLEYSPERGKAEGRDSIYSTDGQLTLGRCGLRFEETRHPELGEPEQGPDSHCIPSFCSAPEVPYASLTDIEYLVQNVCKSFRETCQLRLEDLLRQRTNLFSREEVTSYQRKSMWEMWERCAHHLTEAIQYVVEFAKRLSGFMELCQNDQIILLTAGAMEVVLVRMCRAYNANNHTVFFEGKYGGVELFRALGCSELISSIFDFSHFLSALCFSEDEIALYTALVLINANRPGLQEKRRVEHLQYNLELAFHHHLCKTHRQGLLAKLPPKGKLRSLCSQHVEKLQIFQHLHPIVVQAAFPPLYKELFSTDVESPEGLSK
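A Gal4/UAS one-hybrid system in insect cells: metallothionein-promoter Gal4–ROR gamma fusion plus Photinus luciferase reporter. Copper sulfate 700 uM final, 20 hr ambient incubation, luminescent detection after 10 min with reagent.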
VP16 counter: VP16 counterscreen qHTS for inhibitors of ROR gamma transcriptional activity | Drosophila S2 Gal4-VP16 UAS-luciferase, luminescence, 20 h | Potency, µM (highest dose often 53.6 µM), most hits filed as inhibitors | 310,000 compounds, 3.5% hits | AID 2546, 2010;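 note: Gal4-VP16 expression switched on by copper sulfate through the metallothionein promoter; nearly all actives have a fitted effect of over 50% in size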
Large screens that a line does not name were inactive; ! = a repeat was not active. Shown are actives, neighbours in structure and some others; about 6.4% of the full set was active somewhere. Calls come from the whole dose curve; as a rule, active = well fitted curve in the direction sought with a large enough effect; inconclusive = small, poorly fitted or top-dose-only effect, or another doubt; inactive = no such curve, though single readings can be large; an effect the other way counts as inactive or inconclusive.

Cc1cc(C(=O)N/N=C/c2cc(Br)cc(Br)c2OC(=O)c2cccc(F)c2)n[nH]1	RORg inh 3.5µM
Cc1ccc(C)c(NS(=O)(=O)c2cc(C(=O)NCc3ccncc3)ccc2C)c1	none (no result: KinaseGlo FLuc)
C=CCN(CC=C)C(=S)NC(=O)/C=C/c1ccc(C)cc1	RORg inh 6.31µM, VP16 counter inconclusive
CN1CCN(C(=O)CSc2nnc(COc3ccc(Cl)cc3)o2)CC1	none (no result: KinaseGlo FLuc)
CC(NCC(O)COc1ccccc1)C1COc2ccccc2O1 (centres undefined)	none (no result: KinaseGlo FLuc)
Cc1cccc(OCCCC(=O)Nc2nccs2)c1C	RORg inh 3.16µM (no result: KinaseGlo FLuc)
CCCC(C(=O)NCCC(C)C)N(Cc1ccccc1)C(=O)c1snc(C(N)=O)c1N (centres undefined)	none (no result: KinaseGlo FLuc)
COc1ccc(C(=O)/C=C/C(=O)N(CC(=O)NC2CCCCC2)Cc2ccccc2)c(O)c1	none
Cc1ccc(-n2c(C)cc(=O)cc2C)cc1[N+](=O)[O-]	none (no result: KinaseGlo FLuc)
Cc1cc(C)cc(O)c1	none (no result: KinaseGlo FLuc)
CC(=O)Nc1cccc(-c2cn3ccccc3n2)c1	none
Cc1cc(=O)oc2c(C)c(OC(C)C(=O)Nc3ccc(N4CCC(C)CC4)cc3)ccc12 (centres undefined)	none (no result: KinaseGlo FLuc)
O=C(CSCc1ccccc1)NNC(=S)Nc1cccc(Cl)c1Cl	RORg inh 6.3µM, VP16 counter inconclusive
COc1ccc(-c2nc(-c3ccccc3)c(NCc3ccccc3)o2)cc1	none
CCOC(=O)C1=C(C)NC(=O)NC1c1c(OC)ccc2ccccc12 (centres undefined)	none (no result: KinaseGlo FLuc)
CC(C)c1onc(-c2c(Cl)cccc2Cl)c1COc1ccc(/C=C/c2cccc(C(=O)O)c2)c(Cl)c1	VP16 counter 5.62µM (no result: KinaseGlo FLuc)
CCCC(C)C(=O)Nc1nc(C)c(-c2csc(Nc3ccccc3OC)n2)s1 (centres undefined)	VP16 counter inconclusive
CN1CCN(CCNC(=O)c2ccc3nc(-c4ccc(F)cc4)c(-c4ccc(F)cc4)nc3c2)CC1	RORg inh inconclusive (no result: KinaseGlo FLuc)
NC(=S)N/N=C/c1cccnc1	none (no result: KinaseGlo FLuc)
O=C(O)COCC(=O)NCc1csc2ccccc12	none (no result: KinaseGlo FLuc)
COC(=O)c1[nH]c2ccc(C)cc2c1NC(=O)CN1CCN(c2ccccc2)CC1	RORg inh inconclusive, VP16 counter 11µM
COc1ccc(/C=C2\SC(=S)N(CCC(=O)Nc3cccc(O)c3)C2=O)cc1	RORg inh inconclusive (no result: KinaseGlo FLuc)
CC(C)N(C(=O)CSc1nc2ccccc2n1Cc1ccccc1)C(C)C	RORg inh inconclusive, VP16 counter inconclusive
COc1ccccc1N1CCN(S(=O)(=O)c2ccc(NC(C)=O)cc2)CC1	none (no result: KinaseGlo FLuc)
CCOC(=O)c1nnn(-c2nonc2N)c1CSc1nnc(N)s1	none
Cc1ccc(NC(=O)c2cc3ccccc3oc2=N)cc1	RORg inh inconclusive (no result: KinaseGlo FLuc)
CCCCc1cc(=O)oc2cc(C)cc(OCC(=O)Nc3ccccn3)c12	none (no result: KinaseGlo FLuc)
CC(=O)c1nn(-c2ccc(C(F)(F)F)cc2)c(=O)[nH]c1=O	none (no result: KinaseGlo FLuc)
CC1(C)C2CCC(C2)C1C/C=N/NC(N)=S (centres undefined)	RORg inh 1.78µM, VP16 counter 3.98µM (no result: KinaseGlo FLuc)
O=C(/C=C/c1ccccc1)N1CCN(CCN2C(=O)c3cccc4cccc(c34)C2=O)CC1	none
Cc1ccc(-n2c(C)nc3c(cnn3-c3ccc(C)c(C)c3)c2=O)cc1C	RORg inh inconclusive
NC(=S)Cc1nc(-c2ccccc2)cs1	RORg inh 11µM, VP16 counter 8.9µM
N#C/C(=N\Nc1ccc(S(=O)(=O)N2CCc3ccccc32)cc1)C(N)=S	RORg inh 11µM, VP16 counter inconclusive
O=C(Nc1cccnc1N1CCOCC1)c1cc2ccccc2oc1=O	none (no result: KinaseGlo FLuc)
Cc1ccc(C)c(SCC(=O)Nc2cccnc2Cl)c1	none
COc1ccc(C(=O)NC(=S)Nc2ccccc2N2CCOCC2)cc1Br	RORg inh 6.31µM, VP16 counter 6.31µM
CCOC(=O)c1cnc2ccc(OCC)cc2c1NCc1ccccc1OC	RORg inh 13µM, VP16 counter inconclusive
CN(C)CCCn1cnc2c(c1=N)C(c1ccccc1)c1ccc3ccccc3c1O2 (centres undefined)	RORg inh 17.8µM, VP16 counter inconclusive (no result: KinaseGlo FLuc)
COCCNC(=S)N/N=C(\C)c1ccc(OC)cc1	RORg inh 0.631µM, VP16 counter 1.26µM
Cc1ccc(-n2[nH]c(C)c(/C=N/NC(=O)c3ccc([N+](=O)[O-])cc3)c2=O)c(C)c1	RORg inh 1.8µM, VP16 counter 5µM
CCc1cccc(C)c1NC(=O)C1C2CCC(O2)C1C(=O)O (centres undefined)	none
Cc1cccc2nc(CSc3nnc4ccccn34)cn12	RORg inh 11µM, VP16 counter inconclusive
COc1ccc(CCNC(=O)C2CCCN2C(=O)Nc2ccc(F)cc2)cc1OC (centres undefined)	none (no result: KinaseGlo FLuc)
O=C(NN=C1CCN(Cc2ccccc2)CC1)c1ccccc1	none
O=C(N/N=C/c1cccc2nccnc12)c1ccccc1O	RORg inh 2.51µM, VP16 counter 3.16µM (no result: KinaseGlo FLuc)
COc1ccc2nc3sc(C(=O)NCCN4CCc5ccccc5C4)cc3cc2c1	none
O=C(NC(=S)NCCO)c1cn(-c2ccccc2)nc1-c1ccccc1	RORg inh 10µM, VP16 counter inconclusive (no result: KinaseGlo FLuc)
CCOc1ccc(C(=O)Nc2ccccc2-c2ccccc2)cc1Cl	none
CC1C2(C)OCC(C#N)(C(=N)O2)C1(C#N)C#N (centres undefined)	none (no result: KinaseGlo FLuc)
O=C(N/N=C\C=C\c1ccco1)c1cc(-c2ccc3ccccc3c2)n[nH]1	RORg inh 2.24µM, VP16 counter 1µM
COc1ccc(C2C=C3CN(C(=O)OC(C)(C)C)S(=O)(=O)C3CC2OC(=O)c2cccc(C)c2)cc1 (centres undefined)	none (no result: KinaseGlo FLuc)
COc1ccc(N(C(=O)Cc2cccs2)C(C(=O)NC2CCCC2)c2ccncc2)cc1OC (centres undefined)	none (no result: KinaseGlo FLuc)
COCC(=O)N(Cc1nc2sc(C)c(C)c2c(=O)[nH]1)C1CCCCC1	none (no result: KinaseGlo FLuc)
COCCCNc1nc(N)c([N+](=O)[O-])c(Nc2cc(OC)ccc2OC)n1	none (no result: KinaseGlo FLuc)
Cc1ccc(S(=O)(=O)NC(=O)Nc2ccc(C)cn2)cc1	none (no result: KinaseGlo FLuc)
CCn1c(O)c(N=NC(=O)CNC(=O)c2ccccc2F)c2ccccc21	none (no result: KinaseGlo FLuc)
COCCNC(=S)N/N=C(\C)c1cccc(C(F)(F)F)c1	RORg inh 2.51µM, VP16 counter 5.01µM
CCc1nnc(NC(=O)C2Cc3ccccc3CN2S(=O)(=O)c2c(C)c(C)cc(C)c2C)s1 (centres undefined)	RORg inh 11µM
Cc1ccnc(NC(=O)Nc2ccc(Br)cc2Cl)c1	none
C/C(=N\Nc1nc(C(=O)O)cs1)c1ccccc1	RORg inh 0.63µM, VP16 counter 5µM
CCc1ccc2[nH]c3nc(N/N=C/c4ccc(O)cc4O)nnc3c2c1	none (no result: KinaseGlo FLuc)
Cc1ccsc1C(=O)N1CCC(CO)(Cc2ccccc2)CC1	RORg inh 10µM, VP16 counter inconclusive
CN(c1ccccc1)S(=O)(=O)c1ccc(C(=O)Nc2nnc(C3CC3)o2)cc1	RORg inh 0.32µM, VP16 counter 1µM
COc1ccc(S(=O)(=O)N2CCC(C(=O)NCc3ccccc3)CC2)cc1OC	none
CC1(C)CC(NC(=O)c2cc(S(=O)(=O)N3CCCCC3)ccc2Cl)CC(C)(C)N1	none (no result: KinaseGlo FLuc)
O=C(Nc1ccc2nc(-c3cccs3)[nH]c2c1)c1cccs1	none
N#CCc1nc2n(n1)Cc1ccccc1-2	none
COC(=O)/C=C1/S/C(=N/N=C/c2ccco2)NC1=O	RORg inh 14.1µM, VP16 counter inconclusive (no result: KinaseGlo FLuc)
